Test results: PubChem BioAssay (NCATS)
A number with no mark means an inactive call. Records with an inconclusive call do not appear. Entries that show only a call come without a potency. Active and inactive are the calls of the source. Calls come from the whole dose curve; as a rule, active = well fitted curve in the direction sought with a large enough effect; inconclusive = small, poorly fitted or top-dose-only effect, or another doubt; inactive = no such curve, though single readings can be large; an effect the other way counts as inactive or inconclusive.

What was measured:
[1] = test system: Zika virus NS2B-NS3 protease (linked construct); experiment: Primary screen NINDS Rhodamine qHTS for Zika virus inhibitors (AID 1347160); note: potency is the fitted concentration of half-maximal effect; nearly all actives have a fitted effect of over 55% in size
In short: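 Percent inhibition, normalized to uninhibited and enzyme-free controls, is fitted to a 4-parameter Hill equation. Fluorescence change comes from a 15-min cleavage of 1.5 microM bis-peptide Rhodamine110 substrate by 25 nM linked NS2B-NS3 at room temperature.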

[2] = OV-KATE Cancer Cell Toxicity qHTS against the NCATS CANVASS Library (AID 1347345)
In short: (§1)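 1000 cells/well seeded and rested 4 h at 37 °C before pin transfer of compounds in an 11-pnt series. Exposure 72 h at 37 °C/5% CO2; viability by CellTiter-Glo luminescence after 15 min at room temperature.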

[3] = HPAF-II Cancer Cell Toxicity qHTS against the NCATS CANVASS Library (AID 1347346); note: series mostly up to about 38 µM; nearly all actives have a fitted effect of over 55% in size
In short: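 HPAF-II cells were seeded at 1000 cells/well, allowed to settle for 4 h at 37 degrees C, then exposed to compounds in an 11-point series for 72 h. Viability was read by CellTiter-Glo luminescence.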

[4] = UWB1.289 Cancer Cell Toxicity qHTS against the NCATS CANVASS Library (AID 1347347); note: series mostly up to about 38 µM; nearly all actives have a fitted effect of over 60% in size
In short: as §1

[5] = OV-SAHO Cancer Cell Toxicity qHTS against the NCATS CANVASS Library (AID 1347348); note: series mostly up to about 38 µM; nearly all actives have a fitted effect of over 55% in size
In short: as §1

[6] = Panc-1005 Cancer Cell Toxicity qHTS against the NCATS CANVASS Library (AID 1347349); note: series mostly up to about 38 µM; nearly all actives have a fitted effect of over 60% in size
In short: as §1

[7] = SW1088 Cancer Cell Toxicity qHTS against the NCATS CANVASS Library (AID 1347350); note: series mostly up to about 38 µM; nearly all actives have a fitted effect of over 75% in size
In short: as §1

[8] = U-118MG Cancer Cell Toxicity qHTS against the NCATS CANVASS Library (AID 1347351); note: series mostly up to about 38 µM
In short: as §1

[9] = COV-362 Cancer Cell Toxicity qHTS against the NCATS CANVASS Library (AID 1347352); note: series mostly up to about 38 µM
In short: (§2)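 Cells were seeded at 1000 per well and allowed to settle 4 hours at 37 degrees C before pin transfer of compounds as an 11-point series. Viability was read by CellTiter-Glo luminescence after 72 hours' exposure.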

[10] = A2780 Cisplatin Sensitive Ovarian Cancer Cell Toxicity qHTS against the NCATS CANVASS Library (AID 1347353); note: nearly all actives have a fitted effect of over 60% in size
In short: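 A2780 cisplatin-sensitive cells (750 per well) were seeded, left 4 h at 37 °C, then pin-dosed in an 11-point series. After 72 h at 37 °C/5% CO2, viability was measured as ATPLite luminescence.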

[11] = UWB1.289-WTBRCA1 Cancer Cell Toxicity qHTS against the NCATS CANVASS Library (AID 1347354)
In short: as §2

[12] = HEK-293 Cancer Cell Toxicity qHTS against the NCATS CANVASS Library (AID 1347355); note: series mostly up to about 46 µM; nearly all actives have a fitted effect of over 65% in size
In short: as §2

[13] = HPAF-II 24hr Apoptosis Induction qHTS against the NCATS CANVASS Library (AID 1347356)
In short: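 HPAF-II cells (500/well) in DMEM + 10% FBS were treated with an 11-point compound series for 24 hours at 37 degrees C. Caspase-3/7 activity was then read by Caspase-Glo DEVD luminescence after 15 min.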

[14] = HEK293 18hr Apoptosis Induction qHTS against the NCATS CANVASS Library (AID 1347357)
In short: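 HEK293 cells (500 per well, DMEM with 10% FBS) were treated with natural products, incubated 18 hours at 37 degrees C, then caspase-3/7 activity was read by Caspase-Glo luminescence after 15 min at room temperature.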

[15] = HEK293 24hr Apoptosis Induction qHTS against the NCATS CANVASS Library (AID 1347359)
In short: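 Caspase-3/7 activation measured as luminescence from the DEVD-based Caspase-Glo reagent, 15 min at room temperature, following 24-hour compound treatment of HEK293 cells.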

[16] = HPAF-II 18hr Apoptosis Induction qHTS against the NCATS CANVASS Library (AID 1347360)
In short: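 HPAF-II cells (500/well, DMEM + 10% FBS) were exposed to compounds for 18 hours at 37 degrees C. Caspase-3/7 activity was then read by Caspase-Glo 3/7 luminescence after 15 min at room temperature.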

[17] = HEK293 12hr Apoptosis Induction qHTS against the NCATS CANVASS Library (AID 1347361)
In short: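 Read-out: Caspase-Glo 3/7 luminescence (DEVD substrate), 15 min RT. Preceded by 12 h compound exposure of HEK293, 500 cells/well, 11-pt qHTS titration; doxorubicin titration as control.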

[18] = test system: NAD(P)H diaphorase (Clostridium kluyveri); experiment: Diaphorse counterscreen qHTS: Assay Interference Panel against the NCATS CANVASS Library (AID 1347362)
In short: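 Counterscreen for coupling-enzyme interference: resorufin fluorescence from resazurin/NADH turnover, read after 5 min at room temperature. Compounds were tested over an 11-point series after 15 min dark preincubation with diaphorase in PBS-Tween.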

[19] = biological target: Luciferin 4-monooxygenase (Photinus pyralis) (UniProt P08659); experiment: Firefly luciferase counterscreen qHTS: Assay Interference Panel against the NCATS CANVASS Library (AID 1347363); note: series mostly up to about 57 µM
Chain of Luciferin 4-monooxygenase (Photinus pyralis) (P08659 whole entry, looked up): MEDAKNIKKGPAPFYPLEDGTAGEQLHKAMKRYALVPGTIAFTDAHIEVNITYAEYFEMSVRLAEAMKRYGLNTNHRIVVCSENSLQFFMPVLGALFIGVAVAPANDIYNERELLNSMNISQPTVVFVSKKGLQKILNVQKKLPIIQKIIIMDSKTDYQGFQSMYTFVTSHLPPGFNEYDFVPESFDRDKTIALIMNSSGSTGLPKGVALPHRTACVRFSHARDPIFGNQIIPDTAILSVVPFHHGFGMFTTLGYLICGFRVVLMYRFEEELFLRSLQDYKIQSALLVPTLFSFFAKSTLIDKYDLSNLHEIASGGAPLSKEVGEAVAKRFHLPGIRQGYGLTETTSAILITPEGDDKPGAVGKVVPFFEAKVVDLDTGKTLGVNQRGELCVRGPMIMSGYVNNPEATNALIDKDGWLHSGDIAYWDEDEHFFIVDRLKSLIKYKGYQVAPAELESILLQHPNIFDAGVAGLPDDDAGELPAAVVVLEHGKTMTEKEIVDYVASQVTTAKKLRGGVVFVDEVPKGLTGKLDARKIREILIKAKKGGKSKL
In short: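 Luminescence inhibition readout: compounds (11-point qHTS) sat 15 min at room temperature with substrate mix (0.013 mM luciferin and ATP), then firefly luciferase was added and signal read 5 min later.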

[20] = KB-8-5-11 Cancer Cell Toxicity qHTS against the NCATS CANVASS Library (AID 1347364); note: series mostly up to about 46 µM; nearly all actives have a fitted effect of over 75% in size
In short: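 KB-8-5-11 cells (500/well) in DMEM + 10% FBS were exposed to compounds in an 11-point qHTS series for 72 hr at 37C, 5% CO2. Viability was read by CellTiter-Glo luminescence.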

[21] = SDT Cancer Cell Toxicity qHTS against the NCATS CANVASS Library (AID 1347365);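 note: SDT canine glioma cells 500 per well in 1536 well plates; series mostly up to about 46 µM; nearly all actives have a fitted effect of over 60% in size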
In short: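 SDT canine glioma cells (500 cells/well) were exposed to compounds in an 11-point series for 72 hr at 37C, 5% CO2; viability was read as ATP content by CellTiterGlo luminescence.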

[22] = KB-3-1 Cancer Cell Toxicity qHTS against the NCATS CANVASS Library (AID 1347366); note: series mostly up to about 46 µM; nearly all actives have a fitted effect of over 75% in size
In short: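 KB-3-1 cells (500 cells/well) in DMEM + 10% FBS were treated with compounds for 72 hr at 37C, 5% CO2. Viability was read as CellTiter-Glo luminescence after 10 minutes at room temperature.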

[23] = qHTS for ATAD5 Agonist screened against the NCATS CANVASS Library (AID 1347367);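 note: luciferase reporter driven by ATAD5 which rises upon DNA damage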
In short: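 HEK293T cells stably carrying an ATAD5-controlled luciferase reporter (2000 cells/well) attached for 5 hr, then received compounds in an 11-point series for 16hr at 37C. Luminescence was read after a 30 min room-temperature reagent step.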

SMILES: CC1(C)CCC[C@]2(C)[C@@H]1CC[C@@]13C[C@@H](CC[C@H]12)C(C)(O)C3 (stereo partly drawn)
- Potency [1]: 44 µM (active)
- Potency [2]: inactive
- Potency [3]: inactive
- Potency [4]: inactive
- Potency [5]: inactive
- Potency [6]: inactive
- Potency [7]: inactive
- Potency [8]: inactive
- Potency [9]: inactive
- Potency [10]: inactive
- Potency [11]: inactive
- Potency [12]: inactive
- outcome [13]: inactive
- Potency [14]: inactive
- Potency [15]: inactive
- Potency [16]: inactive
- Potency [17]: inactive
- Potency [18]: inactive
- Potency [19]: inactive
- Potency [20]: inactive
- Potency [21]: inactive
- Potency [22]: inactive
- Potency [23]: inactive
